S2 tox: viability counter-screen for ATXN expression inhibitors | S2 cells (HEK-293 line with an ATXN2-luciferase reporter) viability, CellTiter-Fluor protease fluorescence, 24 h | Potency, µM (highest dose often 56.7 µM), usual class: cytotoxic | 0.49% of 400,000 active; note: nearly all actives have a fitted effect of over 40% in size
VP16 counter: Gal4-VP16 reporter inhibition counter-screen | Drosophila S2 Gal4-VP16 UAS-luciferase, luminescence, 20 h | Potency, µM (doses to about 53.6 µM), inactives show at the top dose activity, negative = inhibition, actives largely listed as inhibitors | 3.5% of 310,000 active | AID 2546;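 note: Gal4-VP16 expression switched on by copper sulfate through the metallothionein promoter; % is set by controls: 0 for no effect and ±100 for the full control effect; nearly all actives have a fitted effect of over 50% in size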
RORgamma inh: ROR gamma (mouse) transcription inhibition. P51450. Drosophila S2 Gal4-RORgamma UAS-luciferase reporter, 20 h. Potency, µM (series often up to 53.6 µM), inactives show at the top dose activity change, negative = inhibition, hits mostly inhibitors. 5.4% of 310,000 active. AID 2551; note: % is set by controls: 0 for no effect and ±100 for the full control effect; nearly all actives have a fitted effect of over 60% in size
Target sequence (P51450 whole entry, looked up, the tested form may be a part): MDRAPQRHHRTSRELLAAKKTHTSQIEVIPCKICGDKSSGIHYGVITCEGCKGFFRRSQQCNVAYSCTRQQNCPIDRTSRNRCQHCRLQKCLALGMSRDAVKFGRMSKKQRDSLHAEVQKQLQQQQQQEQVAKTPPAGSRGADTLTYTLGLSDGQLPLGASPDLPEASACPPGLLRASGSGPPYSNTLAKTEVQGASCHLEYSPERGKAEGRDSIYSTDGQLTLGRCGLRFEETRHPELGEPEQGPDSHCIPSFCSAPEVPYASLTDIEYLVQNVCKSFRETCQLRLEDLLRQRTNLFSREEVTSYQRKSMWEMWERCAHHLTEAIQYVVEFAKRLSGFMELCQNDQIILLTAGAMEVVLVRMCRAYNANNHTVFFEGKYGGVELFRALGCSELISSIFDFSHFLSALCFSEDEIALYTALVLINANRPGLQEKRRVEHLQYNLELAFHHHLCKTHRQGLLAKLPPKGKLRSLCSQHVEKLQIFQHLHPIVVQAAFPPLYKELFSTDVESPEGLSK
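Schneider cells (Drosophila), stable Gal4 DBD–ROR gamma + UAS-luc; 1 hr cmpd preincubation; Cu2+ induction 700 uM final; 20 hr ambient; luminescence.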
ATXN2 expr inh: inhibitors of ATXN2 expression; HEK-293 ATXN2-luciferase reporter, luminescence, 24 h; Potency, µM (titrated, usually from 57 µM), inactives show at the top dose activity change, negative = inhibition, hits mostly inhibitors; 0.72% of 360,000 active; note: % is set by controls: 0 for no effect and ±100 for the full control effect; nearly all actives have a fitted effect of over 55% in size
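ATXN2-luciferase reporter cells (luciferase flanked by upstream and downstream ATXN2 gene portions) were treated 24 h at 37 °C with compounds at up to 57 uM. SteadyGlo luminescence gave expression; GF-AFC fluorescence gave viability.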
TGFb SMAD3 inh: blocks TGF-b signaling. HepG2 CAGA-GFP TGF-b/SMAD3 reporter, GFP fluorescence, 18 h; TGF-beta stimulated, 500 pg/mL final. Potency, µM (top dose mostly 46.1 µM), inactives show at the highest dose activity, negative = inhibition, hits mostly inhibitors. 1.2% of 410,000 active; note: % is set by controls: 0 for no effect and ±100 for the full control effect; nearly all actives have a fitted effect of over 65% in size
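HEPG2 CAGA-GFP, 1000 cells/well; 2 h settle, 37 C; cpd via pin tool; TGF-b 500 pg/mL final; 18 h, 37 C; GFP imaging ex488/em500-530; %Activity normalised to -TGF-b and +DMSO controls; CRC fit, curve class.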
HepG2 tox: kills HepG2 cells in TGF-b inhibitor counter-screen. 0.76% of 410,000 active. Potency, µM (series often up to 46.1 µM), for the others: top-dose activity change, negative = cytotoxicity, usual class: cytotoxic. AID 588856. HepG2 CAGA-GFP viability, ATP luminescence, 18 h
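CellTiter-Glo luminescence gave cytotoxicity after 18 hours at 37 degrees C. The cells were HepG2 CAGA-GFP in 1% FBS DMEM, stimulated with 500 pg/mL TGF-beta after compound addition. %Activity was normalised to no-cell wells (complete cell-killing) and DMSO (no toxicity), and curves were fitted and classified.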
Starred values were filed as active, the others as inactive; i = inactive; ? = inconclusive; nt = no result given. Hits are enriched below; roughly 6.1% of the tested compounds scored in any of these assays. Calls come from the whole dose curve; as a rule, active = well fitted curve in the direction sought with a large enough effect; inconclusive = small, poorly fitted or top-dose-only effect, or another doubt; inactive = no such curve, though single readings can be large; an effect the other way counts as inactive or inconclusive. Potency is the fitted concentration of half-maximal effect.

SMILES | S2 tox | VP16 counter | RORgamma inh | ATXN2 expr inh | TGFb SMAD3 inh | HepG2 tox
Cc1nc2c(-c3ccccc3)c(C)[nH]n2c(=O)c1Cc1ccccc1 | i | 7.1µM* | 2.8µM* | -17% | ? | -36%
Cc1ccc(C(=O)N/N=C\C=C\c2ccc(Br)cc2)cn1 | i | 2.2µM* | 0.56µM* | nt | 2% | -16%
Cc1cc(C)cc(NC(=S)NCCCO)c1 | i | -3% | -40% | 1% | 10% | 14%
COc1ccc(CNC(=O)c2cc3cccc4c3n2CC(C)S4)cc1 (stereo not given) | nt | nt | nt | nt | -16% | -39%
COc1ccc(C)cc1NC(=O)C1COc2ccccc2C1 (stereo not given) | i | nt | nt | 3% | -14% | -12%
O=C(O)COc1ccccc1C(Nc1ccccn1)c1cc(Cl)c2cccnc2c1O (stereo not given) | i | -2% | ? | 2% | -30% | -3%
Cc1ccccc1OCc1nnc(SCc2cc(=O)c3cc(F)ccc3[nH]2)n1C | ? | nt | nt | -12% | -6% | -10%
CCNc1ncc2nc(-c3ccccc3)c(=O)n(CCC#N)c2n1 | nt | -5% | -4% | nt | nt | nt
Cc1ccc(C(=O)NCc2ccc(F)cc2)cc1NC(=O)c1nsc2ccccc12 | ? | nt | nt | -5% | ? | -2%
COc1cc(Nc2ncc3c(n2)-c2ccc(Cl)cc2C(c2c(F)cccc2OC)=NC3)ccc1C(=O)O | nt | nt | nt | 1% | nt | nt
COc1ccccc1/C=C/C(=O)OCC(=O)Nc1ccc2c(c1)OCCO2 | ? | nt | nt | nt | 25% | 5%
CS(=O)(=O)OCCCNCCCOS(C)(=O)=O | i | nt | nt | nt | nt | nt
CN(C)C(=O)NC(NC(=S)Nc1ccccc1)C(Cl)(Cl)Cl (stereo not given) | ? | -2% | -32% | -16% | 23% | 10%
CN1/C(=C\C=Nc2ccc3ccccc3c2)C(C)(C)c2ccccc21 | nt | 4.5µM* | 3.2µM* | nt | nt | nt
CCCCOC(=O)CCCCCCCCC(=O)OCCCC | i | nt | nt | 10% | nt | nt
NC(=S)NNC(=O)c1cccc(Br)c1 | nt | -28% | 6.3µM* | nt | nt | nt
CC(C)NC(=S)NCc1cccs1 | i | -5% | ? | ? | -8% | -8%
Cc1cc(C)c(NC(=O)Cc2ccc(-n3c(C)nc4cccnc43)cc2)c(C)c1 | nt | nt | nt | nt | 13µM* | -25%
COC(=O)C1N2C(=O)N(C)[C@H](C(=O)OC)[C@H]2SC1(C)C (stereo not given in full) | nt | nt | nt | nt | -2% | 3%
Cc1cccc(NC(=O)c2ccc3ccccc3n2)c1C | i | ? | 1.8µM* | 99% | ? | -40%
Cc1cc(-c2ccc(S(=O)(=O)Nc3ccc(C#N)cc3)s2)on1 | i | -3% | 10% | 14% | -5% | -6%
COc1ccccc1NC(=O)c1cc2c(n(-c3ccc(C)cc3)c1=O)CC(C)(C)CC2=O | i | nt | nt | 2% | 3% | 6%
O=C(O)c1ccc(N/N=C/c2ccc(-c3ccc(Br)cc3)o2)cc1 | i | -4% | ? | 94% | 4% | 8%
COc1ccc(OC)c(-c2cc(Cl)c3c(c2)CC(CNC(=O)c2cccnc2SC)O3)c1 (stereo not given) | i | nt | nt | nt | nt | nt
CN1CCN(C(=S)NC(=O)/C=C/c2ccccc2)CC1 | i | ? | 11µM* | 5% | ? | 3%
CC1CCN(c2nc3ccc(C(=O)N4CCN(Cc5ccc6c(c5)OCO6)CC4)cc3s2)CC1 | i | 7.1µM* | ? | 23% | -14% | -24%
CCOC(=O)C1=C(N)Oc2ccc3ccccc3c2C1c1cccnc1 (stereo not given) | i | -2% | ? | 4% | ? | -55%
C[C@@H]1C(c2cccc(Cl)c2)=NN(c2ccccc2)[C@H]1C(=O)N1CCOC1=O | nt | 5% | 7% | -6% | 20µM* | -48%

High-throughput results (PubChem BioAssay)
